One assay deals with Klebsiella pneumoniae. The following applies: Concentration 32 ug.mL-1; ASSAY_TEST Inhibition of Bacterial Growth; detection method Absorption (OD600); MEDIA CAMHB; plate type 384well; NBS; CORNING #3640; time 18 hr.
The subject of the next assay is Candida albicans. The conditions noted are these: 32 ug/mL.
For another assay, the system named is Cryptococcus neoformans. The conditions noted are these: Concentration 32 ug.mL-1; ASSAY_TEST Inhibition of Fungal Growth; detection method Resazurin; Absorption (OD600-OD570); plate type 384well; NBS; CORNING #3640. For orientation: The colour change of resazurin is a common sign of viable cells or microbes.

Entries with a potency or affinity are not part of this list.

As to `N#C[C@]1(Br)C(=N)Oc2ccc3ccccc3c2[C@@H]1c1ccc([N+](=O)[O-])cc1`, the Inhibition (in general, the drop in the measured response relative to a control, in per cent) in the assay on Klebsiella pneumoniae was 5.78%; in the assay on Candida albicans, 6.21%; in the assay on Cryptococcus neoformans, -3.1%.
For the molecule `COc1cccc(C2c3ccc4ccccc4c3OC(=NBr)C2(Br)C#N)c1` (centres undefined), the Inhibition is 5.65% in the assay on Klebsiella pneumoniae, -0.64% with Candida albicans and -51.44% in the assay on Cryptococcus neoformans.
On the same counts, the results for `Cn1c(C(=O)O)cc2ccccc21` are 18.05%, 24.1% and 5.37%.
On the same counts, the results for `Cc1ccc2nc(Cl)c(/C=N/N)cc2c1` are 10.01%, 15.7% and -3.85%.
Consider `O=C(N/N=C/c1c[nH]c2ccccc12)c1ccco1`, for which the Inhibition was 12.93% in the assay on Klebsiella pneumoniae, 1.93% in the assay with Candida albicans and -1.51% in the assay with Cryptococcus neoformans.
In the case of `c1ccc(Cn2ccc3ccccc32)cc1`, the Inhibition in the assay on Klebsiella pneumoniae is 13.32%; in the assay with Candida albicans, 4.28%; with Cryptococcus neoformans it was -3.9%.
Taken in the same sequence, the figures for `N#Cc1cc(C#N)c(N2CCCC2)nc1N` were 16.35%, 1.23% and -54.35%.
Taken in the same sequence, the figures for `c1ccc(CNc2ncnc3c2cnn3-c2ccccc2)cc1` were -0.11%, 0.45% and -6.46%.
On the same counts, the results for `O=C(N[C@H]1CC[C@H](O)CC1)c1ccccc1` are 10.98%, 2.54% and -38.05%.
For `COC(=O)C(NC(=O)c1ccccc1)=C(C)c1ccccc1`, the Inhibition in the assay with Klebsiella pneumoniae was 19.09%; in the assay on Candida albicans, -0.01%; in the assay on Cryptococcus neoformans it was -1.2%.
In the case of `CS(=O)(=O)O[C@H]1CC[C@H](OS(C)(=O)=O)CC1`, the Inhibition in the assay with Klebsiella pneumoniae was 13.68%; in the assay with Candida albicans it was 3.52%; in the assay with Cryptococcus neoformans, -30.83%.
With `Cl.Nc1c2c(nc3c1C(c1ccccc1)c1c(ccc4ccccc14)O3)CCCC2` (centres undefined), the results for the Inhibition in the assay with Klebsiella pneumoniae, with Candida albicans and in the assay on Cryptococcus neoformans were 8.19%, 1.33% and -0.7%, respectively.
On the same counts, the results for `CC(=O)CC(=O)N1[C@@H]2C[C@H]3CCC2(CS1(=O)=O)C3(C)C` are 13.63%, 5.03% and -2.49%.
On the same counts, the results for `CN(C)c1nc2nc3c(c(N)c2c(-c2ccccc2)c1C#N)CCCC3` are 5.15%, 1.47% and -62.72%.
Take `C#CCN(C)Cc1cc2cc(OCCCC3CCN(Cc4ccc(OC)c5ncccc45)CC3)ccc2n1C`: the results for the Inhibition with Klebsiella pneumoniae, with Candida albicans and with Cryptococcus neoformans were -9.53%, 0.97% and -73.89%, respectively.
Taken in the same sequence, the figures for `O=C1OC(c2ccccc2)=NC1=Cc1ccc([N+](=O)[O-])cc1` were 9.13%, -1.46% and -3.36%.
As for `COc1cc(CCC(N)=O)ccc1O`, the values for the Inhibition with Klebsiella pneumoniae, in the assay on Candida albicans and in the assay with Cryptococcus neoformans were 11.33%, -0.74% and -2.02%, respectively.
On the same counts, the results for `Nc1c2c(nc3c1CC(c1c(Cl)cccc1Cl)C(=O)N3)CCCC2` (centres undefined) are 0.93%, -0.19% and -92.02%.
Taken in the same sequence, the figures for `N#Cc1c(N)nc(NCCC2CCN(Cc3ccccc3)CC2)c(C#N)c1-c1ccccc1` were 5.9%, 4.31% and -17.88%.
Taken in the same sequence, the figures for `Cn1c(C(=O)NCc2ccccc2)cc2cc(OCCCC3CCN(Cc4ccccc4)CC3)ccc21` were 8.4%, 1.62% and -77.02%.
Consider `N#Cc1c(N)nc(N)c(C#N)c1-c1ccccc1`, for which the Inhibition was 13.82% in the assay on Klebsiella pneumoniae, 1.47% with Candida albicans and -29.88% with Cryptococcus neoformans.
On the same counts, the results for `COc1ccc2c(c1)cc(CNc1ccccc1)n2C` are 12.88%, 1.07% and -85.66%.
In the case of `COc1cc(C2c3ccc4ccccc4c3Oc3nc4c(c(N)c32)CCCC4)ccc1O.Cl` (centres undefined), the Inhibition in the assay on Klebsiella pneumoniae was -2.62%; with Candida albicans, -0.98%; with Cryptococcus neoformans, -5.33%.
Taken in the same sequence, the figures for `N#Cc1cc2c(N)c3c(nc2nc1Cl)CCN(Cc1ccccc1)C3` were 13.32%, 2.4% and -88.69%.
Taken in the same sequence, the figures for `Cn1c(CNNC(=O)Cc2cccc3ccccc23)cc2ccccc21` were 2.56%, -0.25% and -2.04%.
On the same counts, the results for `CCOC(=O)c1cc2cc(O)ccc2n1C(=O)OC(C)(C)C` are 2.98%, 1.56% and -9.8%.
With `C#CCNc1nc(N)c(C#N)cc1C#N`, the Inhibition in the assay with Klebsiella pneumoniae was 1.8%; in the assay on Candida albicans it was 2.29%; with Cryptococcus neoformans, -24.9%.
On the same counts, the results for `Cl.Cl.Cn1c(CNc2ccccc2)cc2cc(OCCCC3CCN(Cc4ccccc4)CC3)ccc21` are 5.5%, 1.7% and -74.16%.
Consider `CC1Cc2c(Br)nc3nc4c(c(N)c3c2NC1=O)CCCC4` (centres undefined), for which the Inhibition in the assay on Klebsiella pneumoniae is 20.62%; with Candida albicans, -0.9%; in the assay on Cryptococcus neoformans it was -91.63%.
Consider `C#CCn1c(N)c(C#N)c2cc(O)ccc21`, for which the Inhibition was 10.3% with Klebsiella pneumoniae, 1.41% in the assay on Candida albicans and -78.39% in the assay on Cryptococcus neoformans.
On the same counts, the results for `CN(C)c1nc(N)c(C#N)cc1C#N` are 27.85%, 0.31% and -5.23%.
`O=C1SC(SCc2ccccc2)=NC1=Cc1cccc(OCc2ccccc2)c1`: the values for the Inhibition in the assay on Klebsiella pneumoniae, in the assay with Candida albicans and in the assay on Cryptococcus neoformans were -15.18%, 0.84% and -8.61%, respectively.
With `COC(=O)C(=Cc1ccccc1)NC(=O)c1ccccc1`, the figures for the Inhibition in the assay with Klebsiella pneumoniae, in the assay on Candida albicans and with Cryptococcus neoformans were 12.18%, 0.5% and -5.65%, respectively.
On the same counts, the results for `CCOC(=O)C1=C(C)OC(N)=C(C#N)C1c1ccc(OC)cc1` (centres undefined) are 14.63%, 2.59% and -5.46%.
Taken in the same sequence, the figures for `N#CC1(Br)C(=NBr)Oc2ccc3ccccc3c2C1c1ccccc1` (centres undefined) were -3%, 3.44% and -1.83%.
On the same counts, the results for `CC1Cc2ccccc2N1/N=C/c1ccccc1` (centres undefined) are 2.26%, -2.78% and -3.88%.
In the case of `C=C1CNc2c(C#N)c(-c3ccccc3)c(C#N)c(=N)n21`, the figures for the Inhibition with Klebsiella pneumoniae, in the assay on Candida albicans and in the assay with Cryptococcus neoformans were 0.65%, 3.22% and -41.17%, respectively.
On the same counts, the results for `C#CCN(C)c1ncc(C#N)c(N)n1` are 9.44%, 5.2% and -42.08%.

Values taken from ChEMBL document CHEMBL4513135, “CO-ADD screening of IQOG CSIS (Spain) compounds”.
